Results: the supplement of paper PMC6555819

Columns and labels:
Experiment in all cases: PBM binding z-score (relative to random genomic background probes); higher = stronger binding; sequences stand for … in GC…GCGATTGACAGCGTAGAATGAAGG
[1] = system: FXR:RXRa (NR concentration 270 nM, RXRa partner concentration 90 nM)
Summary of the method: (§1)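 Antibodies against each partner of ligand-free nuclear receptor dimers (one per run) detected binding on custom Agilent 4×180K protein-binding microarrays after 1 h incubation. The double-stranded probes had 34-nt variable regions carrying direct-repeat seeds, single-nucleotide variants, half-site ablations and random human genomic background sequences. Binding z-scores, from regression-normalized fluorescence, use the random background probes as reference.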

[2] = system: LXRa:RXRa (NR concentration 270 nM, RXRa partner concentration 90 nM)
Summary of the method: as §1

[3] = system: LXRa homodimer (NR concentration 270 nM)
Summary of the method: as §1

[4] = system: LXRb:RXRa (NR concentration 270 nM, RXRa partner concentration 90 nM)
Summary of the method: as §1

[5] = system: LXRb homodimer (NR concentration 270 nM)
Summary of the method: as §1

[6] = system: PPARa:RXRa (NR concentration 270 nM, RXRa partner concentration 90 nM)
Summary of the method: as §1

[7] = system: PPARg:RXRa (NR concentration 180 nM, RXRa partner concentration 90 nM)
Summary of the method: as §1

[8] = system: PPARg:RXRa 270nM:90nM, anti-RXR (NR concentration 270 nM, RXRa partner concentration 90 nM)
Summary of the method: as §1

[9] = system: PPARg:RXRa 30nM:10nM, anti-RXR (NR concentration 30 nM, RXRa partner concentration 10 nM)
Summary of the method: as §1

[10] = system: PPARg:RXRa 90nM:30nM, anti-RXR (NR concentration 90 nM, RXRa partner concentration 30 nM)
Summary of the method: as §1

[11] = system: PPARg:RXRa DBDmut IVT, anti-RXR (DBD mutation: RXRa K156A/R161A, NR concentration 270 nM, RXRa partner concentration 90 nM)
Summary of the method: as §1

[12] = system: PPARg:RXRa IVT, anti-PPARg (NR concentration 270 nM, RXRa partner concentration 90 nM)
Summary of the method: as §1

[13] = system: PPARg DBDmut:RXRa IVT, anti-PPARg (DBD mutation: PPARg1 K132A/R137A, NR concentration 270 nM, RXRa partner concentration 90 nM)
Summary of the method: as §1

[14] = system: PPARg DBDmut IVT, anti-PPARg (DBD mutation: PPARg1 K132A/R137A, NR concentration 270 nM)
Summary of the method: as §1

[15] = system: PPARg homodimer (NR concentration 180 nM)
Summary of the method: as §1

[16] = system: PXR:RXRa (NR concentration 270 nM, RXRa partner concentration 90 nM)
Summary of the method: as §1

[17] = system: PXR homodimer (NR concentration 270 nM)
Summary of the method: as §1

[18] = system: RARa:RXR (NR concentration 270 nM, RXRa partner concentration 90 nM)
Summary of the method: as §1

[19] = system: RARa homodimer (NR concentration 270 nM)
Summary of the method: as §1

[20] = system: RARb:RXRa (NR concentration 270 nM, RXRa partner concentration 90 nM)
Summary of the method: as §1

Sequence	PBM binding z-score [1]	PBM binding z-score [2]	PBM binding z-score [3]	PBM binding z-score [4]	PBM binding z-score [5]	PBM binding z-score [6]	PBM binding z-score [7]	PBM binding z-score [8]	PBM binding z-score [9]	PBM binding z-score [10]	PBM binding z-score [11]	PBM binding z-score [12]	PBM binding z-score [13]	PBM binding z-score [14]	PBM binding z-score [15]	PBM binding z-score [16]	PBM binding z-score [17]	PBM binding z-score [18]	PBM binding z-score [19]	PBM binding z-score [20]
ATCGATAGGTCGACGAGGTGAGTATACACCGTTT	0.682	0.624	-0.525	0.484	0.0439	1.69	1.15	0.567	0.467	0.349	-0.138	0.962	0.958	-0.138	0.219	0.735	0.0845	1.6	0.235	1.65
GGAACGAGAGCATTCGAGTTGATAGCATGGCGAT	-0.374	-1.05	-0.97	-1.11	-1.55	-0.713	0.37	-0.536	-0.607	-0.728	0.00852	-0.503	-0.558	-0.483	-1.19	0.237	-0.766	-0.817	-0.746	-0.633
TGACCAAGGTGAGCTGAGGTCGTTGATCCAACTC	0.866	1.01	-0.752	0.289	-1.36	1.62	0.26	0.767	-0.66	0.279	0.169	1.43	0.123	-1.59	-0.0589	4.67	0.0412	1.84	-0.758	1.69
CCCTACGGGTCACTGACAGGTTATAGCATTTGGA	5.12	4.24	0.501	3.53	-0.128	5.1	3.55	3.77	0.787	2.43	0.759	2.29	-0.15	-0.444	2.79	3.54	0.381	4.28	1.02	4.02
TGAATGAGGTTATAAGATCAGGGAACGTTGCAAA	1.18	1.31	-0.538	0.8	-0.0754	2.61	1.22	1.75	0.754	1.38	1.08	1.54	0.481	0.281	-0.132	0.601	-0.261	1.25	0.0131	1
ACAGTCAGGTGATGAAGGTAACTCAGGCTATCAT	0.11	-0.185	-0.351	-0.331	-0.338	0.116	0.349	-0.0826	0.0143	-0.0221	0.347	0.415	0.348	0.294	0.022	-0.36	-0.211	0.136	-0.284	0.503
CCGTACGGGTCACGAGGTTATAGCACGACGAGCG	6.63	4.94	0.31	4.08	-0.283	5.88	6.72	6.37	2.37	4.99	2.29	3.93	0.613	-0.38	2.82	4.73	-0.215	6.42	1.17	4.48
ATATGTAGTTTACATCCGGGTCATTCAGGCTATG	1.49	2.34	1.08	2.31	1.04	2.59	1.19	1.19	0.609	1.53	1.36	2.27	1.09	1.65	1.01	2.91	3.16	2.85	0.262	1.51
ATCGCAAGGTCGACGAGGTGAGTATACACCGTTT	1.64	1.32	-0.778	1.06	-0.359	2.74	1.28	0.926	-0.0262	0.379	-0.013	1.1	0.104	0.00511	0.0263	1.89	0.566	2.55	-0.403	2.49
ATCTCTAGGTAAAGTACAGTGAAAGATCGATAGA	0.412	0.617	0.207	0.131	0.745	0.0903	0.761	0.842	0.832	0.623	2.11	2.03	1.17	1.25	1.14	0.119	0.479	0.369	1.59	0.586
CCTACTGGGCCATAAGGTCATTGATATCAACGTT	3.03	3.09	1.89	3.17	0.0476	4.14	4.49	4.98	3.38	4.64	4.4	5.28	0.506	0.0496	2.03	3.98	1.97	4.25	1.27	3.43
GATACTGGGTCAGCTAGAGGCCAGAGTATGGAAA	0.906	0.796	-0.487	0.388	-0.812	2.91	3.87	3.8	0.981	2.65	5.49	5.95	0.246	-0.167	1.24	1.15	-0.114	2.03	-0.28	3.26
CCTTACGGGACACTCCAGGTTATAGCATCGGAGT	0.0463	0.511	0.714	-0.359	-0.449	0.0174	0.619	-0.335	-0.0425	-0.27	0.616	0.708	-0.0587	-0.578	0.252	0.0254	0.23	0.561	-0.181	0.356
CGTCCTAGGTCAAAGGTCAGTGAAGAGATGACGG	7.08	5.88	2.24	5.52	0.881	6.8	11	9.26	9.03	10.2	4.39	5.93	0.538	0.49	3.9	6.08	0.262	7.96	1.07	5.64
AGAAAGAGGTTATACGTAGATCAGGGAAGAAAGT	3.01	2.51	0.203	2.19	0.538	3.37	1.84	1.7	0.807	1.23	1.97	1.35	0.646	0.799	0.915	1.54	0.627	2.07	1.16	2.08
ACTCAAAGTTCAGGACGAGGTAACGTAAAGCACG	4.15	4.07	1.77	2.18	0.639	3.27	1.61	1.86	0.747	1.23	0.133	0.996	0.541	0.409	2.29	3.09	1.46	2.81	0.77	4.52
ATCGACAGGTCGAGGTGAGTATAGAGAAAGGGAA	0.437	0.548	-0.71	0.0707	-0.444	1.51	0.748	0.211	0.16	0.281	-0.576	0.778	-0.0493	-0.0748	0.551	0.0775	0.0221	0.649	0.423	1.69
CGTCCAAGATCAATGCTAGGTCAGTGAAAGCATT	0.162	0.466	0.903	0.371	0.134	0.544	-0.0678	-0.118	-0.166	-0.214	0.0283	0.44	-0.261	0.071	0.835	0.204	0.467	0.725	0.103	1.7
CGTCAAAGTTCAAGGTAGCGTAACAGAAAGCAGC	5.54	5.8	2.95	3.18	0.738	4.56	3.8	5.04	2.26	3.89	0.367	1.36	-0.0381	0.0782	3.03	3.84	2.73	3.35	0.828	5.01
AGAATGAGGTTACAAAAGATCAGGGAAACGCTTG	1.59	6.22	-0.11	3.07	0.0675	3.05	2.31	2.26	0.772	1.54	3.87	3.13	1.47	0.745	0.909	1.23	0.246	1.88	-0.148	1.81
GCATATAGGTAATACAAGGTGAAAGTTCGATTGT	1.05	2.54	0.814	1.37	-0.201	2.67	3.47	4.13	2.29	3.58	3.93	3.61	1.22	1.17	1.2	1.86	0.639	2.6	1.1	0.778
CCTACTGGGCTAAAAAGGTCATTGATGCCGATAA	3.31	3.96	3.16	3.89	0.0245	4.67	2.38	3.6	1.21	2.6	2.24	2.86	-0.829	-0.574	2.32	4.35	1.23	4.77	0.346	3.82
TCTTGTAGATAAGCAGGTTAAGAAAGCTGGCCAA	0.562	0.358	-0.156	-0.00905	-0.669	0.533	-0.481	1.19	2.41	1.65	1.32	0.184	0.000724	-0.186	0.0505	0.206	-0.278	0.402	0.154	0.0488
CCTAGCAGGCCAATCTGGGTCACTTAAGGCTTGA	0.716	1.48	-0.236	0.733	-0.723	2.96	1.68	2.03	-0.218	1.33	4.27	5.04	0.275	-0.588	1.03	1.16	-0.589	1.62	-0.727	1.55
CTACCAAGGTGAACAAGGTCTTTGATTACTATTC	0.811	0.534	-0.122	1.18	-0.113	1.71	0.626	0.721	0.0464	0.438	2.51	2.75	0.785	0.293	0.597	0.752	0.0854	0.973	0.482	1.72
CCTTACGGGGCAAGGTTATAGCACGGGTGGTACG	0.333	0.325	-0.577	0.153	-0.736	1.33	0.791	0.819	-0.199	0.442	-0.0352	0.442	-0.313	-0.783	0.309	0.145	-0.13	0.546	0.0698	1.78
TCTCGGAGGACACGTAAGGTCAGAGCTCGACATC	2.43	3.03	1.46	2.1	-0.238	2.29	0.563	1.42	1.78	1.58	1.32	0.521	0.00634	-0.877	1.75	3.15	0.734	3.13	0.0447	3.41
CCTACTGGGCCAACAGGTCATTGATATCAACGTT	1.42	1.52	1.37	1.98	-0.204	3.21	4.01	4.41	2.65	4.24	4.64	4.84	0.0699	0.305	1.23	1.92	0.325	2.13	-0.373	2.12
